Assay results as given in PubChem BioAssay.
Active and inactive are the calls of the source.

What was measured:
[1] = E. coli DRC41 culture turbidity changes, primary screen, E. coli filamentation inducer project, strain DRC41, OD650, 48 h (AID 1152);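 further: E. coli MC1000 strain DRC41 lacking acrAB efflux pump and sulA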; settings: E. coli DRC41 (acrAB sulA), higher = more signal, called active from +8 up or from −8 down
[2] = small-molecule binders of probe aLefty1, primary screen, biochemical, small-molecule microarray, 635/667 nm fluorescence (AID 1153); settings: higher = more signal;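 further: score merges spot fluorescence with signal-to-noise ratio from the scanned slide images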
[3] = PSAC antagonists in infected red cells, primary screen, cell-based, P. falciparum Indochina, OD700, 1 h (AID 1154); settings: P. falciparum Indochina infected RBC osmotic lysis, higher = more signal, called active from +8 up or from −8 down
[4] = PSAC antagonists in infected red cells, primary screen, cell-based, P. falciparum Indochina, OD700, 2 h (AID 1155);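 further: lysis reports solute entry through the parasite surface anion channel PSAC; channel blockers reduce lysis of infected cells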; settings: P. falciparum Indochina infected erythrocytes, osmotic lysis OD700; higher = more signal, called active from +8 up or from −8 down
[5] = osmotic lysis modulators in infected erythrocytes, primary screen, PSAC antagonist project, cell-based, P. falciparum Indochina, OD700, 3 h (AID 1156); settings: higher = more signal, called active from +8 up or from −8 down
[6] = PSAC antagonists in infected red cells, primary screen, cell-based, P. falciparum Indochina, OD700, 18 h (AID 1157); settings: P. falciparum Indochina infected erythrocytes, osmotic lysis OD700, 18 h; higher = more signal, called active from +8 up or from −8 down
[7] = modulators of S6 phosphorylation in cells, primary screen, cell-based, A549, cytoblot, luminescence, serum-stimulated (AID 1158); settings: A549 phospho-S6 cytoblot, 5 h, higher = more signal;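 further: serum-stimulated A549 lung adenocarcinoma cells; signal is phosphorylated S6 detected by cytoblot immunostaining with HRP secondary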
[8] = target: NADPH oxidase 2 (Homo sapiens) (UniProt P04839); assay: NOX2-dependent H2O2 signal modulators, primary screen, NOX inhibitor project, cell-based, HEK293-NOX2, PMA-stimulated, Amplex Red fluorescence (AID 1159); settings: 45 min, higher = more signal, called active from +8 up or from −8 down; further: test concentration not given here
[9] = target: NADPH oxidase 4 (Homo sapiens) (UniProt Q9NPH5); assay: NOX4-dependent H2O2 signal modulators, primary screen, NOX inhibitor project, cell-based, HEK293-NOX4, tetracycline-induced, Amplex Red fluorescence (AID 1160); settings: 45 min, higher = more signal, called active from +8 up or from −8 down
[10] = target: NADPH oxidase 5 (Homo sapiens) (UniProt Q96PH1); assay: NOX5-dependent H2O2 signal modulators, primary screen, NOX inhibitor project, cell-based, HEK293-NOX5, Amplex Red fluorescence (AID 1161); settings: HEK293-NOX5, ionomycin, 45 min, higher = more signal
NADPH oxidase 5 (Homo sapiens), sequence (Q96PH1 whole entry, looked up): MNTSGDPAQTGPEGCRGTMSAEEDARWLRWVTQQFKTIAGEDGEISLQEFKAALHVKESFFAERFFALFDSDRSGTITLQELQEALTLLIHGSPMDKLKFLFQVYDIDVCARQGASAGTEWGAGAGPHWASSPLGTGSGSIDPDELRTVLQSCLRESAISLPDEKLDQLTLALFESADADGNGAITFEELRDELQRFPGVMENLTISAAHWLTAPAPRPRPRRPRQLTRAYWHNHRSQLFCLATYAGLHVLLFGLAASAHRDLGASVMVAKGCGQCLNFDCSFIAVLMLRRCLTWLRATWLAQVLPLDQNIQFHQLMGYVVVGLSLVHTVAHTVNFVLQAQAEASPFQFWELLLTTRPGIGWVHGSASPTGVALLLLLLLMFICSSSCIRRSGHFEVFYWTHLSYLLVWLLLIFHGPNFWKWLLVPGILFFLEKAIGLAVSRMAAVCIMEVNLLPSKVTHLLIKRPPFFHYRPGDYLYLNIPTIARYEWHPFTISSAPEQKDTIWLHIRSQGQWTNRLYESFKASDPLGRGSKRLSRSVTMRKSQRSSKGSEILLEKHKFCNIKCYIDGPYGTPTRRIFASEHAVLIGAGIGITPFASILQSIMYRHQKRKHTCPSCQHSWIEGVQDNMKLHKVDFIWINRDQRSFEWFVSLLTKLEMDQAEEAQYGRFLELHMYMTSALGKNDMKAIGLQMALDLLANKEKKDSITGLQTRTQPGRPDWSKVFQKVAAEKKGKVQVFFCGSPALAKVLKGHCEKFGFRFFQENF

NADPH oxidase 2 (Homo sapiens), sequence (P04839 whole entry, looked up): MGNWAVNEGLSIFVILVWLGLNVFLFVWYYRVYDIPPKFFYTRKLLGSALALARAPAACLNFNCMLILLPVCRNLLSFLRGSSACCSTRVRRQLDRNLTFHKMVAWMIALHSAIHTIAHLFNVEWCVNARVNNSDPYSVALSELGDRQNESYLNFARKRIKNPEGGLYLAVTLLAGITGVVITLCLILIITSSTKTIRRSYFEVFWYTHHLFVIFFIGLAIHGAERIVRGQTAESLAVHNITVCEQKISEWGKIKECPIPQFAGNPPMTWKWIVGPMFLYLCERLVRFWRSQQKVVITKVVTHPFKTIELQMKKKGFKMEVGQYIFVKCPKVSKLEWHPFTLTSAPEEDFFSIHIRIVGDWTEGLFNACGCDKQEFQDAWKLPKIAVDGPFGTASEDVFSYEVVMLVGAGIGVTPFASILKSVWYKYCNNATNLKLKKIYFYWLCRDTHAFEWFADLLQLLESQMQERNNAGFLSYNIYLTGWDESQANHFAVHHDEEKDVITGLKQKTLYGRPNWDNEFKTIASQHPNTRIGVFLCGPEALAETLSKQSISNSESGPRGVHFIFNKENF
NADPH oxidase 4 (Homo sapiens), sequence (Q9NPH5 whole entry, looked up): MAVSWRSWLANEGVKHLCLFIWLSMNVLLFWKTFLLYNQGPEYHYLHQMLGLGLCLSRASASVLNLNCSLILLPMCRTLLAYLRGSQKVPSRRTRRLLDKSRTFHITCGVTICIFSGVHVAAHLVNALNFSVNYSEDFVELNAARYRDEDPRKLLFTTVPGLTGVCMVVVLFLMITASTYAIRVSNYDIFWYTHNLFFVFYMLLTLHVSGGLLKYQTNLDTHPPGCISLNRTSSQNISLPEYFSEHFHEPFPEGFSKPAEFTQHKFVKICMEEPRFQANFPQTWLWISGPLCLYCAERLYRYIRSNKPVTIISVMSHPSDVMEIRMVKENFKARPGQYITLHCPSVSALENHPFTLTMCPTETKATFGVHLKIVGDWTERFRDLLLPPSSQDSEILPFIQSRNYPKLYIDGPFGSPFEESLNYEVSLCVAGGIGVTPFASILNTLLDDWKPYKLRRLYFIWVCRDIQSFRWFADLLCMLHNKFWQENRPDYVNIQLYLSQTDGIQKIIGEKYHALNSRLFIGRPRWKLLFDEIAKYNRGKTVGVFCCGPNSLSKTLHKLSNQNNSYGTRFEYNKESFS

Compound | z-score [1] | composite z-score [2] | z-score [3] | z-score [4] | z-score [5] | z-score [6] | z-score [7] | z-score [8] | z-score [9] | z-score [10]
COC(=O)[C@@]1(Cc2ccc(F)cc2)[C@H]2c3cc(C(=O)N4CCCC4)n(CC4CC4)c3C[C@H]2CN1C(=O)c1ccccc1 | -1.37 (inactive) | 1.56 | 2.89 (inactive) | 0.0582 (inactive) | 0.454 (inactive) | 0.666 (inactive) | 0.516 | 0.0286 (inactive) | -1.62 (inactive) | -0.81
COc1cc(NN2C(C(O)C3CCCCC3)C=CC3C(=O)N(C)C(=O)C32)cc(OC)c1OC (stereo not given) | -1.27 (inactive) | 0.949 | 0.713 (inactive) | 0.608 (inactive) | 0.917 (inactive) | 1.34 (inactive) | -0.723 | -0.904 (inactive) | -2.73 (inactive) | -1.7
[N-]=[N+]=NCc1ccccc1[C@@H]1OC(c2ccc(OCCCO)cc2)=N[C@]1(Cc1ccccc1N=[N+]=[N-])C(=O)N1CCCCC1 | 0.155 (inactive) | 0.358 | 16.3 (active) | 2.78 (inactive) | 1.15 (inactive) | 0.86 (inactive) | 0.0177 | -1.45 (inactive) | 0.924 (inactive) | 1.17
O=C(O)[C@@H]1C[C@@H]2C(=O)N3CCC[C@H]3C(=O)N2[C@@H]1c1cccc(OCCO)c1 | 0.807 (inactive) | 2.57 | 2.94 (inactive) | 0.591 (inactive) | -1.77 (inactive) | 0.35 (inactive) | 0.132 | 1.29 (inactive) | 0.355 (inactive) | 1.59
CCCCC(=C=CC[C@H](O)c1ccc(OCCO)cc1)C[C@H](O)COCc1ccccc1 | -0.088 (inactive) | -0.235 | 18.2 (active) | 3.18 (inactive) | 0.871 (inactive) | 1.02 (inactive) | -0.881 | -0.751 (inactive) | -0.446 (inactive) | -2.05
CC(C)[C@H]1NC(=O)[C@@]23C(=O)N[C@@H](Cc4ccccc4)C2[C@H](C)[C@@]2(C)O[C@H]2C3/C=C/CCC/C=C/CNC(=O)[C@H](Cc2ccccc2)NC1=O (stereo not given in full) | -0.246 (inactive) | 0.0582 | 1.18 (inactive) | 0.581 (inactive) | 0.81 (inactive) | 0.182 (inactive) | 0.352 | 1.46 (inactive) | 0.525 (inactive) | 0.896
Cc1ccc(S[C@]2(C(=O)NC(C)C)CC(=O)N(C(C)C)[C@@H]2c2ccc(CO)cc2I)cc1 | -0.745 (inactive) | 0.207 | 4.77 (inactive) | 0.342 (inactive) | 0.59 (inactive) | 0.397 (inactive) | 0.293 | 1.8 (inactive) | -1.53 (inactive) | -0.227
Nc1cc(Br)ccc1C(=O)O | 0.813 (inactive) | 0.139 | -0.319 (inactive) | 0.371 (inactive) | -0.611 (inactive) | 0.0089 (inactive) | 0.265 | 0.0525 (inactive) | -0.204 (inactive) | 0.142
C=C(/C(=C/C[C@@H](OC(=O)c1ccncc1)c1cccc(OCCO)c1)c1cnc2ccccc2c1)C(C)C | 0.172 (inactive) | 0.13 | 13.7 (active) | 1.86 (inactive) | 1.32 (inactive) | 0.897 (inactive) | 0.199 | -1.34 (inactive) | -0.507 (inactive) | -0.782
COC(=O)C(CC#Cc1ccc2c(c1)[C@]1(C(=O)N2)[C@H](c2ccc(OCCO)cc2)N2[C@H](c3ccccc3)[C@H](c3ccccc3)OC(=O)[C@H]2[C@@H]1C(=O)N1CCN(c2ncccn2)CC1)C(=O)OC | -0.34 (inactive) | 0.53 | 4.2 (inactive) | 1.62 (inactive) | 0.257 (inactive) | 0.539 (inactive) | -0.454 | 1.46 (inactive) | 1.05 (inactive) | 1.52
[N-]=[N+]=NC[C@H](Cc1ccccc1)NC(=O)c1ccccc1 | 1.44 (inactive) | 0.0606 | 0.0465 (inactive) | 0.872 (inactive) | 0.264 (inactive) | 0.432 (inactive) | -0.282 | 0.192 (inactive) | -0.441 (inactive) | 0.122
